Where “and” joins values, the source holds several entries; their conditions need not be identical. Equal entries are not always repeated. Screen size: about 5,500 compounds; about 2,000 (36%) were called active. Roughly 18% stayed inconclusive and do not appear here. The list shows a part of the results. Unmarked numbers belong to inactive results. No stated cut-off is given here; in the data, active means normalized growth mostly below about 0.91 (no sharp cut-off); inconclusive means no clear call, values can overlap the other calls; inactive means mostly above about 0.92.
Test: chemical genetic growth profiling, strain panel (AID 1159580);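 further: tested at 20 µM; growth read once vehicle control cultures reached saturation at 30 °C; 1 = growth at the plate median or of vehicle wells; lower values mean less growth of the strain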
Conditions: S. cerevisiae deletion strains, growth OD

O=C1C(Cl)=C(Cl)C(=O)C(Cl)=C1Cl
normalized growth (locus YAL013W, strain DEP1, hits give low values): 0.483 (active)
normalized growth (locus YAL021C, strain ccr4, hits give low values): 0.883 (active)
normalized growth (locus YAL026C, strain drs2, hits give low values): 0.831 (active)
normalized growth (locus YAL030W, strain snc1, hits give low values): 0.986
normalized growth (locus YBL061C, strain skt5, hits give low values): 0.994
normalized growth (locus YBR009C, strain hhf1, hits give low values): 0.843 (active)
normalized growth (locus YBR021W, strain FUR4, hits give low values): 0.293 (active)
normalized growth (locus YBR023C, strain chs3, hits give low values): 0.927
normalized growth (locus YBR171W, strain sec66, hits give low values): 0.967
normalized growth (locus YBR229C, strain ROT2, hits give low values): 0.979
normalized growth (locus YBR231C, strain swc5, hits give low values): 0.96
normalized growth (locus YBR279W, strain paf1, hits give low values): 0.929 (active)
normalized growth (locus YCL011C, strain gbp2, hits give low values): 0.865 (active)
normalized growth (locus YCL016C, strain dcc1, hits give low values): 0.919
normalized growth (locus YCL029C, strain bik1, hits give low values): 0.929
normalized growth (locus YCL069W, strain vba3, hits give low values): 0.985
normalized growth (locus YCR088W, strain abp1, hits give low values): 0.949
normalized growth (locus YDL005C, strain med2, hits give low values): 1
normalized growth (locus YDL035C, strain GPR1, hits give low values): 0.525 (active)
normalized growth (locus YDL040C, strain nat1, hits give low values): 0.976
normalized growth (locus YDL074C, strain BRE1, hits give low values): 0.531 (active)
normalized growth (locus YDL101C, strain DUN1, hits give low values): 0.941
normalized growth (locus YDL134C, strain PPH21, hits give low values): 0.499 (active)
normalized growth (locus YDL185W, strain tfp1, hits give low values): 0.118 (active)
normalized growth (locus YDL192W, strain arf1, hits give low values): 0.239 (active)
normalized growth (locus YDR001C, strain nth1, hits give low values): 0.991
normalized growth (locus YDR069C, strain doa4, hits give low values): 0.92
normalized growth (locus YDR101C, strain arx1, hits give low values): 0.881 (active)
normalized growth (locus YDR137W, strain rgp1, hits give low values): 0.978
normalized growth (locus YDR150W, strain NUM1, hits give low values): 0.79 (active)
normalized growth (locus YDR159W, strain sac3, hits give low values): 1.03
normalized growth (locus YDR162C, strain NBP2, hits give low values): 0.384 (active)
normalized growth (locus YDR195W, strain ref2): 0.894
normalized growth (locus YDR297W, strain sur2, hits give low values): 0.997
normalized growth (locus YDR318W, strain mcm21, hits give low values): 0.181 (active)
normalized growth (locus YDR334W, strain swr1, hits give low values): 0.98
normalized growth (locus YDR335W, strain msn5, hits give low values): 0.963
normalized growth (locus YDR388W, hits give low values): 0.164 (active)
normalized growth (locus YDR392W, strain spt3, hits give low values): 0.686 (active)
normalized growth (locus YDR502C, strain sam2, hits give low values): 0.61 (active)
normalized growth (locus YEL003W, strain gim4, hits give low values): 0.881 (active)
normalized growth (locus YEL037C, strain rad23, hits give low values): 0.99
normalized growth (locus YEL061C, strain CIN8 (second series), hits give low values): 0.954
normalized growth (locus YEL061C, strain CIN8, hits give low values): 0.711 (active)
normalized growth (locus YER015W, strain faa2, hits give low values): 0.878 (active)
normalized growth (locus YER016W, strain bim1, hits give low values): 0.979
normalized growth (locus YER110C, hits give low values): 0.704 (active)
normalized growth (locus YER111C, strain swi4, hits give low values): 0.993
normalized growth (locus YER155C, strain BEM2 (second series), hits give low values): 0.763 (active)
normalized growth (locus YER155C, strain BEM2, hits give low values): 0.509 (active)
normalized growth (locus YER167W, strain BCK2, hits give low values): 0.198 (active)
normalized growth (locus YFR010W, strain ubp6, hits give low values): 0.891 (active)
normalized growth (locus YGL078C, strain dbp3, hits give low values): 0.077 (active)
normalized growth (locus YGL086W, strain mad1, hits give low values): 0.252 (active)
normalized growth (locus YGL167C, strain pmr1, hits give low values): 0.982
normalized growth (locus YGL173C, strain kem1, hits give low values): 0.958
normalized growth (locus YGL227W, strain vid30, hits give low values): 0.997
normalized growth (locus YGL240W, strain doc1, hits give low values): 0.99
normalized growth (locus YGL248W, strain PDE1, hits give low values): 0.502 (active)
normalized growth (locus YGL253W, strain hxk2, hits give low values): 0.993
normalized growth (locus YGR078C, strain PAC10, hits give low values): 0.226 (active)
normalized growth (locus YGR135W, strain pre9, hits give low values): 0.335 (active)
normalized growth (locus YGR229C, strain SMI1, hits give low values): 0.0849 (active)
normalized growth (locus YGR252W, strain gcn5, hits give low values): 0.195 (active)
normalized growth (locus YHR013C, strain ard1, hits give low values): 0.829 (active)
normalized growth (locus YHR027C, strain rpn1, hits give low values): 0.904 (active)
normalized growth (locus YHR030C, strain SLT2, hits give low values): 0.281 (active) and 0.105 (active)
normalized growth (locus YHR079C, strain IRE1 (second series), hits give low values): 0.91 (active)
normalized growth (locus YHR079C, strain IRE1, hits give low values): 0.129 (active)
normalized growth (locus YHR094C, strain hxt1, hits give low values): 0.614 (active)
normalized growth (locus YHR129C, strain ARP1, hits give low values): 0.655 (active)
normalized growth (locus YHR142W, strain chs7, hits give low values): 0.928
normalized growth (locus YHR200W, strain rpn10, hits give low values): 0.27 (active)
normalized growth (locus YIL066C, strain RNR3, hits give low values): 0.634 (active)
normalized growth (locus YIL073C, strain SPO22, hits give low values): 0.5 (active)
normalized growth (locus YIL125W, strain kgd1, hits give low values): 0.0634 (active)
normalized growth (locus YIR030C, strain dcg1, hits give low values): 0.85 (active)
normalized growth (locus YJL092W, strain hpr5, hits give low values): 0.94
normalized growth (locus YJL095W, strain BCK1 (second series), hits give low values): 0.978
normalized growth (locus YJL095W, strain BCK1, hits give low values): 0.724 (active) and 0.122 (active)
normalized growth (locus YJL115W, strain asf1, hits give low values): 0.979
normalized growth (locus YJL129C, strain trk1, hits give low values): 1
normalized growth (locus YJL134W, strain LCB3, hits give low values): 0.937
normalized growth (locus YJL154C, strain vps35, hits give low values): 0.984
normalized growth (locus YJL164C, strain tpk1, hits give low values): 0.892 (active)
normalized growth (locus YJL166W, strain qcr8, hits give low values): 0.871 (active)
normalized growth (locus YJL168C, strain set2, hits give low values): 0.8 (active)
normalized growth (locus YJL187C, strain SWE1 (second series), hits give low values): 0.982
normalized growth (locus YJR043C, strain POL32, hits give low values): 0.671 (active)
normalized growth (locus YJR066W, strain TOR1, hits give low values): 0.0486 (active)
normalized growth (locus YJR075W, strain HOC1, hits give low values): 0.566 (active)
